Source: PubChem BioAssay
The source made the active and inactive calls.

What was measured:
[1] = test system: Plasmodium falciparum Sir2 (PF13_0152, Sir2A); experiment: Plasmodium falciparum Sir2A binding compounds – biochemical, small-molecule microarray, 635 nm fluorescence, primary screen (AID 1098); conditions: fluorescence 635 nm, higher = more signal;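 further: score merges spot fluorescence intensity with its signal-to-noise ratio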
[2] = probe aDKK1 binding to arrayed compounds – biochemical, biotinylated probe, 635/667 nm fluorescence, primary screen (AID 1099); conditions: small-molecule microarray, higher = more signal;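 further: score merges 667nm spot fluorescence with signal to noise across triplicate slides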
[3] = probe aCHRDL2 binding to arrayed compounds – biochemical, biotinylated probe, 635/667 nm fluorescence, primary screen (AID 1100); conditions: small-molecule microarray, higher = more signal
[4] = change in splice reporter luminescence, either direction, cell-based, HEK293, spliceosome inhibition project, primary screen (AID 1101); conditions: HEK293 splicing luciferase reporter, 24 h, higher = more signal, called active from +8 up or from −8 down;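 further: HEK293 cells carrying a splicing-competent luciferase reporter gene; test concentration not given here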
[5] = molecular target: Fibroblast growth factor 10 (Homo sapiens) (UniProt O15520); experiment: compounds binding fibroblast growth factor 10 – biochemical, small-molecule microarray, 635 nm fluorescence, primary screen (AID 1102); conditions: FGF10 binding, fluorescence 635 nm, higher = more signal
[6] = test system: glycogen synthase kinase-3 (GSK3A per assay name; protocol says GSK3B); experiment: compounds binding glycogen synthase kinase-3 – biochemical, small-molecule microarray, 635 nm fluorescence, GSK3A, primary screen (AID 1103); conditions: fluorescence 635 nm, higher = more signal; further: the record names both GSK3A and GSK3B
[7] = molecular target: Epidermal growth factor receptor (Homo sapiens) (UniProt P00533); experiment: compounds binding epidermal growth factor receptor – biochemical, small-molecule microarray, 635 nm fluorescence, primary screen (AID 1104); conditions: EGFR binding, higher = more signal;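 further: score merges 667 nm emission intensity with spot signal to noise over triplicate slides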
[8] = molecular target: Follistatin-related protein 3 (Homo sapiens) (UniProt O95633); experiment: compounds binding follistatin-related protein 3 – biochemical, small-molecule microarray, 635 nm fluorescence, primary screen (AID 1105); conditions: FSTL3 binding, higher = more signal;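 further: score merges emission near 667 nm and signal to noise per printed spot across three slides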
[9] = molecular target: Dickkopf-related protein 1 (Homo sapiens) (UniProt O94907); experiment: small molecules binding DKK1 protein – biochemical, small-molecule microarray, 635 nm fluorescence scan, primary screen (AID 1106); conditions: higher = more signal;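 further: score merges emission near 667 nm with signal to noise over three replicate slides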
[10] = test system: Inhibin beta A chain (activin A); experiment: small molecules binding activin A – biochemical, small-molecule microarray, 635 nm fluorescence scan, primary screen (AID 1107); conditions: INHBA, higher = more signal;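 further: mouse activin A protein probed at 4.33 µg/mL on printed slides; score merges bound-protein fluorescence near 667 nm with spot signal-to-noise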
[11] = test system: Human papillomavirus type 1a protein E7 (residues 44-93); experiment: small molecules binding HPV E7 44-93 – biochemical, small-molecule microarray, residues 44-93, 635 nm fluorescence, primary screen (AID 1108); conditions: fluorescence 635 nm, higher = more signal;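 further: E7 fragment applied at 1 µg/mL in TBST for 1 h at 4 C; score combines spot fluorescence with its signal to noise ratio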
[12] = hepatitis C replication reporter changes, two-sided – Huh7 cells, luciferase reporter, HCV replication inhibitor project, primary screen (AID 1109); conditions: Huh7 HCV replicon luciferase reporter, 48 h; higher = more signal;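 further: huh7 hepatoma cells harbouring a luciferase neomycin HCV replicon reporter; luciferase luminescence as measure of HCV replicon replication; test concentration not given here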
[13] = molecular target: Left-right determination factor 2 (Homo sapiens) (UniProt O00292); experiment: small molecules binding LEFTY2 protein – biochemical, small-molecule microarray, 635 nm fluorescence scan, primary screen (AID 1110); conditions: higher = more signal
[14] = molecular target: Calmodulin-1 (Homo sapiens) (UniProt P0DP23); experiment: small molecules binding calmodulin-1 with EGTA – biochemical, small-molecule microarray, Cy5-labelled CALM1, profiling panel (AID 1111); conditions: Cy5-CALM1 binding fluorescence, higher = more signal;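 further: labelled calmodulin applied in Tris saline Tween buffer holding calcium plus EGTA and DTT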
[15] = molecular target: Calmodulin-1 (Homo sapiens) (UniProt P0DP23); experiment: small molecules binding Ca-loaded calmodulin-1 – biochemical, small-molecule microarray, Cy5-labelled CALM1, plus calcium, artefact control for SMM control-protein annotation, profiling panel (AID 1112); conditions: Cy5-CALM1 binding fluorescence, higher = more signal;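 further: score merges spot fluorescence with signal to noise from triplicate slides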
[16] = probe aWnt5a binding to arrayed compounds – biochemical, biotinylated probe, 635/667 nm fluorescence, primary screen (AID 1113); conditions: small-molecule microarray, higher = more signal;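 further: score merges 667 nm fluorescence intensity with signal-to-noise per printed feature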
[17] = probe aShh binding to arrayed compounds – biochemical, biotinylated probe, 635/667 nm fluorescence, primary screen (AID 1114); conditions: small-molecule microarray, higher = more signal;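 further: probe is biotin-labelled aShh protein from a stem cell growth factor screen; measures binding of labelled protein to compounds printed on the slide; score merges feature fluorescence at 667 nm with signal-to-noise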
[18] = probe aNog binding to arrayed compounds – biochemical, biotinylated probe, 635/667 nm fluorescence, primary screen (AID 1115); conditions: small-molecule microarray, higher = more signal;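 further: probe is biotinylated aNog protein used at 0.15 µg/mL for 1 h at 4 C; z-score combines 667 nm fluorescence of each spot with its signal to noise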
[19] = molecular target: Torsin-1A-interacting protein 1 (Homo sapiens) (UniProt Q5JTV8); experiment: compound microarray binding of lysate hLAP1 – cell lysate, small-molecule microarray, COS7 lysate, 635/667 nm fluorescence, primary screen (AID 1116); conditions: 635 nm fluorescence, higher = more signal
[20] = molecular target: Alpha-bungarotoxin (Bungarus multicinctus) (UniProt P60615); experiment: compounds binding labelled alpha-BTX control protein – biochemical, small-molecule microarray, Alexa647 label, 635/667 nm fluorescence, artefact control for SMM control protein annotation, profiling panel (AID 1117); conditions: alpha-BTX-A647 binding fluorescence, higher = more signal
Sequence of Alpha-bungarotoxin (Bungarus multicinctus) (P60615 whole entry, looked up): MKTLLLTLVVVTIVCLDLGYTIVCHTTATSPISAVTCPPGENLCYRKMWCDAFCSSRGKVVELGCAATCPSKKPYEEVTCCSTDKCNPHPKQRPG

Sequence of Fibroblast growth factor 10 (Homo sapiens) (O15520 whole entry, looked up): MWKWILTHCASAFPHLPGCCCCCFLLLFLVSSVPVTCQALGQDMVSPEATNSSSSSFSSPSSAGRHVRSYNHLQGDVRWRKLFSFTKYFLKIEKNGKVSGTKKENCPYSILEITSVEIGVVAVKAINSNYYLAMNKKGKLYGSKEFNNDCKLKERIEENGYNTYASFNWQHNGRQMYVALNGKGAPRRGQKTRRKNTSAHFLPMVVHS
Sequence of Follistatin-related protein 3 (Homo sapiens) (O95633 whole entry, looked up): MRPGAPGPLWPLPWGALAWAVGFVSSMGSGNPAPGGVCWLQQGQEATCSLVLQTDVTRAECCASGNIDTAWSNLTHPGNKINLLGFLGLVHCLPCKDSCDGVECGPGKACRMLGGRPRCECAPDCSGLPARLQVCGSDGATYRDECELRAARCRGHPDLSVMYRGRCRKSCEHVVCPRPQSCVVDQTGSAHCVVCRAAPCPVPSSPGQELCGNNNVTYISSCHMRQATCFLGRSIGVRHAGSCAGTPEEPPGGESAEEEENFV
Sequence of Left-right determination factor 2 (Homo sapiens) (O00292 whole entry, looked up): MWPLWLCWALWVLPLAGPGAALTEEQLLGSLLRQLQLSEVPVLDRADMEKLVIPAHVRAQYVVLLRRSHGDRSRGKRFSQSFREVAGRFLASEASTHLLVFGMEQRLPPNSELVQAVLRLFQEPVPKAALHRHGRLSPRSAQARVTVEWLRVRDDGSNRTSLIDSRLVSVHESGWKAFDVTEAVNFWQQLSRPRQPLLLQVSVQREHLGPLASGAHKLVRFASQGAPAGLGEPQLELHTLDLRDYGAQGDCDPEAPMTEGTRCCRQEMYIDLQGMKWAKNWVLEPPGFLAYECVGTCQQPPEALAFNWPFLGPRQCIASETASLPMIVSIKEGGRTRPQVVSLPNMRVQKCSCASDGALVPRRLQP
Sequence of Torsin-1A-interacting protein 1 (Homo sapiens) (Q5JTV8 whole entry, looked up): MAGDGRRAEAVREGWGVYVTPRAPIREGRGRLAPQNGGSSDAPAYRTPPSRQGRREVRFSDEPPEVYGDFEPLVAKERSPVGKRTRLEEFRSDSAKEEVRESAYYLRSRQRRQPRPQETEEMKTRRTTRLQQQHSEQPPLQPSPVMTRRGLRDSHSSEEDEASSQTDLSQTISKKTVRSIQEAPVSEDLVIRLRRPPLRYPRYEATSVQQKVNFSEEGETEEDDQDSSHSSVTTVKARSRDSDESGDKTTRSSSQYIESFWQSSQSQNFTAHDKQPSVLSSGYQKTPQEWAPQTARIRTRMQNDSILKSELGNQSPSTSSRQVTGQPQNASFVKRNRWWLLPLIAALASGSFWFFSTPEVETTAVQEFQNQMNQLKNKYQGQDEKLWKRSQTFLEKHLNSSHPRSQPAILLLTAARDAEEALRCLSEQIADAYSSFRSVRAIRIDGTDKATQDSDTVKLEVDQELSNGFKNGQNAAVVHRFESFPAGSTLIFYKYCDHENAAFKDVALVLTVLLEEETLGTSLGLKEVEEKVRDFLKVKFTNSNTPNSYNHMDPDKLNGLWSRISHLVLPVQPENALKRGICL
Sequence of Epidermal growth factor receptor (Homo sapiens) (P00533 whole entry, looked up): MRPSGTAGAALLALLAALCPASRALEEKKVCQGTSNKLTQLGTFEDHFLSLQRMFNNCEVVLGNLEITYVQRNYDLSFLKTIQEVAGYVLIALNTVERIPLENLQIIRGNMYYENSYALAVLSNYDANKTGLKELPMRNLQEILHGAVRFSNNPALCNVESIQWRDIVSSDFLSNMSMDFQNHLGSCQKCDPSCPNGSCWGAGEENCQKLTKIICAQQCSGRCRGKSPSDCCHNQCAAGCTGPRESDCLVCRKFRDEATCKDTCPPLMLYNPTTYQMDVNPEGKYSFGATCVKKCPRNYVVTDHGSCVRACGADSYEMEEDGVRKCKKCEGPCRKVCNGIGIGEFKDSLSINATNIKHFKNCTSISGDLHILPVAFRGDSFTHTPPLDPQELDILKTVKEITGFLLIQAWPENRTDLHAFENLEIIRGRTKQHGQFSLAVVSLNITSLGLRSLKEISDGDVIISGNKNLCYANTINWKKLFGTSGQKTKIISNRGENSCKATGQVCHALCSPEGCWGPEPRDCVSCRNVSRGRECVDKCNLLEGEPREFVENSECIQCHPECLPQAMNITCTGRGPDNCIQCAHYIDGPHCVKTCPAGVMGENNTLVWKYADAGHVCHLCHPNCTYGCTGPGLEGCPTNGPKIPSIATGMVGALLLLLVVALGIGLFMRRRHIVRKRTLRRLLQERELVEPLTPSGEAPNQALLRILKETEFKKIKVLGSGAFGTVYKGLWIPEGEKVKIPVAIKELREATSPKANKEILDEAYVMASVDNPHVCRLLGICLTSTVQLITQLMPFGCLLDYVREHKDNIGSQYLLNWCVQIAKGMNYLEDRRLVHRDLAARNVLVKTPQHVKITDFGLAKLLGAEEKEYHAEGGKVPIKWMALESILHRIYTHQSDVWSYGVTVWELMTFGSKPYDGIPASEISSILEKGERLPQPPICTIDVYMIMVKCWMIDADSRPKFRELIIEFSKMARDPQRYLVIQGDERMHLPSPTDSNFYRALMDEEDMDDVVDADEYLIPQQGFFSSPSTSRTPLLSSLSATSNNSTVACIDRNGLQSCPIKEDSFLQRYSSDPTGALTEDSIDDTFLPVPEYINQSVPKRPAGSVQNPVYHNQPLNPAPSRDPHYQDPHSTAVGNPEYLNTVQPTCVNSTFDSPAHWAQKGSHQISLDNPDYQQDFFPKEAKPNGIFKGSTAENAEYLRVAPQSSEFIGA
Sequence of Dickkopf-related protein 1 (Homo sapiens) (O94907 whole entry, looked up): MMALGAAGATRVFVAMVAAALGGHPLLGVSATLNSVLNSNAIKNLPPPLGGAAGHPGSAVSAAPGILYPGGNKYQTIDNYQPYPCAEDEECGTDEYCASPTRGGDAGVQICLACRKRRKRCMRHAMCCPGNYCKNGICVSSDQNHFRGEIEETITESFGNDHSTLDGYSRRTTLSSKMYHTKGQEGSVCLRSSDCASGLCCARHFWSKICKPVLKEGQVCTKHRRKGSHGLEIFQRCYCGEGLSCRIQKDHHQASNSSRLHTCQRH

| Compound | composite z-score [1] | composite z-score [2] | composite z-score [3] | z-score [4] | composite z-score [5] | composite z-score [6] | composite z-score [7] | composite z-score [8] | composite z-score [9] | composite z-score [10] | composite z-score [11] | z-score [12] | composite z-score [13] | composite z-score [14] | composite z-score [15] | composite z-score [16] | composite z-score [17] | composite z-score [18] | composite z-score [19] | composite z-score [20] |
| --- | --- | --- | --- | --- | --- | --- | --- | --- | --- | --- | --- | --- | --- | --- | --- | --- | --- | --- | --- | --- |
| CCOC(=O)[C@H](Cc1ccccc1)NC(=O)CCC1CC(OC(=O)NCc2ccc3c(c2)OCO3)CC2(CCCC(COC(=O)NCc3cccc(C(F)(F)F)c3)O2)O1 (stereo not given in full) | 0.239 | 0.113 | -0.338 | -1.18 (inactive) | 0.984 | 0.584 | 0.314 | 1 | 0.495 | 0.321 | 0.547 | -1.21 | 0.48 | 0.214 | -0.286 | -0.0792 | 0.108 | 0.205 | 0.251 | 0.0294 |
| C[N+](C)(C)CCCCCCNC(=O)[C@@H]1C[C@@H]2C(=O)N3CCC[C@H]3C(=O)N2[C@@H]1c1cccc(OCCO)c1 | 1.26 | -0.303 | 0.824 | -0.739 (inactive) | -0.0327 | 0.586 | 0.36 | 0.476 | 0.808 | 1.03 | 1.34 | 1.41 | 0.385 | 0.233 | -1.07 | -0.197 | 0.905 | -0.238 | -0.24 | -0.0576 |
| COC(=O)[C@@]1(Cc2ccccc2)[C@H]2c3cc(C(=O)N4CCCC4)n(Cc4ccccn4)c3C[C@H]2CN1C(=O)c1ccccc1 | 1.54 | 1.52 | 1.31 | -2.15 (inactive) | 1.37 | 1.3 | 0.204 | 1.41 | 0.166 | 0.456 | 1.5 | -1.24 | 0.0043 | 1.45 | 0.053 | 0.752 | 0.894 | 2.25 | 2.42 | 0.914 |
